The text below walks through data of publication PMC5540273 (PLoS ONE, 2017).

Some test systems named below: MELK; MERTK; MET; MKK7; MKNK1; MKNK2; MLK2; MLK3; MRCKA; MST1R.
Holding throughout (settings): n = 1
Another experiment concerns T1, MEK2.
T1 construct: gene MAP2K2

A further experiment concerns T2, MEK3.
T2 construct: gene MAP2K3

Another experiment has as its system T3, MEK4.
T3 construct: gene MAP2K4

The next experiment deals with T4, MEK5.
T4 construct: gene MAP2K5

In a further experiment the test system is T5, MEK6.
T5 construct: gene MAP2K6

A further experiment relates to T6, MINK.
T6 construct: gene MINK1

Another experiment deals with T7, MLCK.
T7 construct: gene MYLK3

The next experiment has as its system T8, MLK1.
T8 construct: gene MAP3K9

A further experiment deals with T9, MRCKB.
T9 construct: gene CDC42BPB

A further experiment has as its system T10, MST1.
T10 construct: gene STK4

Where [1] appears, read: concentration: 1 μM, replicates: in singlicate.

Read-outs that look alike come from different tables or passages of the source.
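Note: KINOMEscan kinase panel screen.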

On to `O=S(=O)(c1ccc(-c2ccnc3[nH]ccc23)cc1)N1CCCC1` [GSK846226], for which the “%Inh” value with MEK2 (setting [1]) turned out to be 22%; in the experiment with MEK3 (setting [1]), 0%; in the experiment with MEK4 (setting [1]), 18%; with MEK5 (setting [1]) it was 14%; in the experiment on MEK6 (setting [1]) it was 21%; in the experiment on MELK (setting [1]), 7%. Also, the “%Inh” value stood at 16% with MERTK (setting [1]); 0% in the experiment on MET (setting [1]); 0% in the experiment with MINK (setting [1]); 0% in the experiment on MKK7 (setting [1]); 14% in the experiment on MKNK1 (setting [1]); 46% in the experiment on MKNK2 (setting [1]). In addition, the “%Inh” value is listed as 4% with MLCK (setting [1]); 0% in the experiment on MLK1 (setting [1]); 0% in the experiment with MLK2 (setting [1]); 0% in the experiment with MLK3 (setting [1]); 0% with MRCKA (setting [1]); 0% with MRCKB (setting [1]). Also, the results for the “%Inh” value in the experiment on MST1R (setting [1]) and in the experiment on MST1 (setting [1]) were 16% and 0%, respectively.
For the molecule `CCn1c(-c2cccnc2O)nc2cnccc21` [SB-736715], the “%Inh” value in the experiment on MEK2 (setting [1]) was determined as 0%; in the experiment with MEK3 (setting [1]) it was 14%; with MEK4 (setting [1]), 0%; with MEK5 (setting [1]), 11%; in the experiment with MEK6 (setting [1]), 0%; in the experiment with MELK (setting [1]), 1%. Moreover, the “%Inh” value came to 26% with MERTK (setting [1]); 0% with MET (setting [1]); 0% in the experiment with MINK (setting [1]); 0% in the experiment with MKK7 (setting [1]); 17% in the experiment with MKNK1 (setting [1]); 1% in the experiment on MKNK2 (setting [1]). In addition, the “%Inh” value in the experiment with MLCK (setting [1]) amounted to 0%; with MLK1 (setting [1]), 0%; in the experiment with MLK2 (setting [1]), 0%; in the experiment with MLK3 (setting [1]), 0%; with MRCKA (setting [1]), 4%; in the experiment with MRCKB (setting [1]), 0%. The “%Inh” value with MST1R (setting [1]) and in the experiment on MST1 (setting [1]) was 0% each time.
For `Cc1ccc(C(=O)Nc2ccc(Nc3ccnc4cc(-c5ccccn5)ccc34)cc2O)cc1.Cl` [GW440146], the “%Inh” value amounted to 0% in the experiment with MEK2 (setting [1]); 0% with MEK3 (setting [1]); 19% with MEK4 (setting [1]); 100% in the experiment on MEK5 (setting [1]); 0% with MEK6 (setting [1]); 0% in the experiment on MELK (setting [1]). The “%Inh” value came to 33% with MERTK (setting [1]); 0% with MET (setting [1]); 36% with MINK (setting [1]); 0% in the experiment on MKK7 (setting [1]); 0% with MKNK1 (setting [1]); 0% in the experiment with MKNK2 (setting [1]). The “%Inh” value in the experiment with MLCK (setting [1]) is listed as 0%; in the experiment on MLK1 (setting [1]) it was 0%; with MLK2 (setting [1]), 0%; with MLK3 (setting [1]), 0%; in the experiment with MRCKA (setting [1]), 18%; in the experiment with MRCKB (setting [1]) it was 0%. Further, the “%Inh” value with MST1R (setting [1]) is reported as 52%; in the experiment with MST1 (setting [1]), 10%.
For `Cc1cccc(-c2nc(-c3ccc(S(C)(=O)=O)cc3)sc2-c2ccnc(NCCc3ccccc3)c2)c1`, the “%Inh” value with MEK2 (setting [1]) was 7%; in the experiment with MEK3 (setting [1]), 0%; with MEK4 (setting [1]), 25%; with MEK5 (setting [1]) it was 0%; in the experiment with MEK6 (setting [1]) it was 8%; in the experiment on MELK (setting [1]), 0%. Further, the “%Inh” value worked out at 0% with MERTK (setting [1]); 0% in the experiment on MET (setting [1]); 0% in the experiment on MINK (setting [1]); 0% in the experiment on MKK7 (setting [1]); 3% in the experiment on MKNK1 (setting [1]); 0% with MKNK2 (setting [1]). Besides, the “%Inh” value is recorded as 0% in the experiment with MLCK (setting [1]); 0% in the experiment on MLK1 (setting [1]); 2% with MLK2 (setting [1]); 0% in the experiment on MLK3 (setting [1]); 6% in the experiment with MRCKA (setting [1]); 0% in the experiment with MRCKB (setting [1]). The figures for the “%Inh” value with MST1R (setting [1]) and in the experiment on MST1 (setting [1]) were 28% and 0%, respectively.
`Cc1cccc(-c2nc(Nc3ccncc3)c3ccccc3n2)n1` [GW855857]: the “%Inh” value was 25% in the experiment with MEK2 (setting [1]); 0% in the experiment on MEK3 (setting [1]); 0% in the experiment with MEK4 (setting [1]); 14% with MEK5 (setting [1]); 0% in the experiment with MEK6 (setting [1]); 11% in the experiment with MELK (setting [1]). The “%Inh” value turned out to be 9% with MERTK (setting [1]); 25% in the experiment on MET (setting [1]); 33% in the experiment on MINK (setting [1]); 0% in the experiment with MKK7 (setting [1]); 0% with MKNK1 (setting [1]); 0% in the experiment with MKNK2 (setting [1]). Also, the “%Inh” value in the experiment with MLCK (setting [1]) is listed as 0%; in the experiment with MLK1 (setting [1]), 11%; with MLK2 (setting [1]) it was 7%; with MLK3 (setting [1]), 6%; in the experiment with MRCKA (setting [1]), 47%; in the experiment with MRCKB (setting [1]), 63%. Moreover, the “%Inh” value in the experiment on MST1R (setting [1]) and with MST1 (setting [1]) was 0% in each case.
`Cc1ccc(NC(=O)Nc2cccc(C(F)(F)F)c2)cc1` [GSK955403]: the “%Inh” value was 3% with MEK2 (1 µM); 15% in the experiment with MEK3 (1 µM); 0% with MEK4 (1 µM); 0% in the experiment on MEK5 (1 µM); 26% with MEK6 (1 µM); 15% in the experiment on MELK (1 µM). Also, the “%Inh” value is reported as 29% in the experiment on MERTK (1 µM); 0% in the experiment on MET (1 µM); 0% with MINK (1 µM); 0% with MKK7 (1 µM); 0% in the experiment with MKNK1 (1 µM); 30% in the experiment on MKNK2 (1 µM). Further, the “%Inh” value with MLCK (1 µM) was 0%; in the experiment on MLK1 (1 µM), 0%; with MLK2 (1 µM) it was 13%; in the experiment with MLK3 (1 µM), 6%; in the experiment with MRCKA (1 µM), 0%; in the experiment on MRCKB (1 µM) it was 0%. For the same molecule, the “%Inh” value in the experiment with MST1R (1 µM) and with MST1 (1 µM) was 0% each time.
For the molecule `Cl.NC(=O)c1cccc(Nc2nccc(Nc3ccc(Oc4cccc(Cl)c4)c(Cl)c3)n2)c1` [GW659008], the “%Inh” value in the experiment with MEK2 (setting [1]) is given as 14%; in the experiment with MEK3 (setting [1]), 0%; in the experiment with MEK4 (setting [1]) it was 22%; in the experiment on MEK5 (setting [1]) it was 99.7%; in the experiment with MEK6 (setting [1]) it was 0%; in the experiment with MELK (setting [1]), 0%. In addition, the “%Inh” value in the experiment with MERTK (setting [1]) was 33%; in the experiment on MET (setting [1]), 37%; in the experiment with MINK (setting [1]), 0%; in the experiment with MKK7 (setting [1]), 0%; in the experiment on MKNK1 (setting [1]) it was 8%; in the experiment with MKNK2 (setting [1]) it was 4%. Further, the “%Inh” value in the experiment on MLCK (setting [1]) is reported as 0%; in the experiment with MLK1 (setting [1]), 0%; with MLK2 (setting [1]), 33%; with MLK3 (setting [1]) it was 0%; in the experiment with MRCKA (setting [1]), 26%; in the experiment on MRCKB (setting [1]) it was 0%. Besides, the “%Inh” value in the experiment with MST1R (setting [1]) was 0%; with MST1 (setting [1]) it was 15%.
On to `COc1cc2nccc(Nc3ccc(NC(=O)c4ccc(C)cc4)c(O)c3)c2cc1OC.Cl` [GW440132], for which the “%Inh” value with MEK2 (setting [1]) stood at 0%; with MEK3 (setting [1]), 0%; with MEK4 (setting [1]), 19%; in the experiment with MEK5 (setting [1]) it was 99.9%; in the experiment with MEK6 (setting [1]), 0%; with MELK (setting [1]), 0%. Moreover, the “%Inh” value in the experiment with MERTK (setting [1]) was determined as 5%; in the experiment with MET (setting [1]) it was 0%; in the experiment on MINK (setting [1]), 0%; with MKK7 (setting [1]), 0%; with MKNK1 (setting [1]), 0%; with MKNK2 (setting [1]), 5%. Further, the “%Inh” value with MLCK (setting [1]) is given as 0%; in the experiment on MLK1 (setting [1]), 0%; in the experiment with MLK2 (setting [1]) it was 0%; in the experiment with MLK3 (setting [1]) it was 33%; in the experiment with MRCKA (setting [1]), 13%; with MRCKB (setting [1]), 8%. Also, the “%Inh” value in the experiment with MST1R (setting [1]) turned out to be 0%; in the experiment with MST1 (setting [1]), 1%.
